This passage reports survival results from PubChem BioAssay AID463173 (ICCB-Longwood Screening Facility, Harvard Medical School, 2010).

Screen size: about 52,000 compounds; about 4,300 (8.3%) were called active. No stated cut-off is given here; in the data, active means survival mostly below about 52% (no sharp cut-off); inactive means mostly above about 56%. What follows is part of a selection rich in actives, with near analogues and random picks from the rest.

The assay concerns DeltatarO mutant. The assay can be described thus: S. aureus survival, RN4220 and DeltatarO strains – OD600, teichoic acid synthesis inhibitors, primary screen (AID 463173). The following applies: S. aureus RN4220 wild type/DeltatarO growth, OD600, 18 h, stronger effect = lower value, screened at 18.75 µg/mL (by protocol).
For the compound `N#Cc1c(N)nc2c(c1-c1ccccc1)CCCC2`, the survival was 102% (inactive).

For the compound `Cc1ccc(C(=O)Nc2ccc(NC(=O)c3cccs3)cc2)cc1C`, the survival is 66% (inactive). As for `COC(=O)c1sccc1S(=O)(=O)N(CC(=O)Nc1c(C)cccc1C)c1ccc(C)c(C)c1`, the figure is 94% (inactive); as for `CC(C)(C)c1ccc(C(=O)N2CCC(c3nc4ccccc4o3)CC2)cc1`, 86% (inactive). With `O=S(=O)(Nc1ccc(-c2ccc(N3CCCC3)nn2)cc1)c1ccc(C(F)(F)F)cc1` the figure was 72% (inactive); with `CCOc1ccc(OCC)c(NS(=O)(=O)c2ccc3c(c2)CCCN3C(C)=O)c1`, 73% (inactive); with `O=C(OCc1cc(=O)n2nc(-c3cccs3)sc2n1)c1ccccc1`, 65% (inactive).

For the compound `Cc1cc(C)cc(NC(=O)CSc2nc(-c3ccccc3)nn2C(=O)c2ccco2)c1`, the survival was 110% (inactive). With `Cc1c(C(=O)OC2CCC(C)CC2)[nH]c2c1C(=O)CC(c1ccc(N(C)C)cc1)C2` (centres undefined) the figure was 68% (inactive); with `O=c1[nH]c2ccc(N=Cc3ccc(F)cc3)cc2[nH]1`, 73% (inactive). Take `O=C(Oc1ccc2c(c1)OCO2)c1cccc(S(=O)(=O)N2CCCC2)c1`: the survival was 58% (inactive). With `CCc1nn(Cc2cccc(F)c2)c(=O)c2cc3cc(C)ccc3n12` the figure was 40% (active); with `CCOC(=O)c1cc2c(=O)n3ccccc3nc2n(CC2CCCO2)c1=NC(=O)c1ccc(C(C)(C)C)cc1` (centres undefined), 59% (inactive); with `Cn1cc(S(=O)(=O)N2CCCCCC2)cc1C(=O)Nc1ccccc1F`, 88% (inactive).

Regarding `Cc1ccc(C(C)C)c(OCC(=O)Nc2cccc(-c3nc4ncccc4o3)c2)c1`, the survival is 2% (active).

Take `CCCCSCCCNC(=O)CN1C(=O)c2cccnc2Oc2ccc(Cl)cc21`: the survival is 94% (inactive). Regarding `COc1ccc(Nc2nnc(-c3cc4cc(Cl)ccc4oc3=O)s2)cc1`, the survival was 81% (inactive). Regarding `NC(=O)CSc1nc(-c2ccccc2)nc2c1CCCC2`, the survival is 88% (inactive).

On to `COc1cc(NS(=O)(=O)c2cc3c(cc2C)N(C)CCO3)cc(OC)c1OC`, for which the survival was 90% (inactive).

For `Cc1cc(N2CCN(C)CC2)nc2ccc(NC(=O)c3ccccc3F)cc12`, the survival was 122% (inactive). As for `CC(Oc1ccc(F)cc1)C(=O)Nc1nc(-c2ccc(F)cc2)ns1` (centres undefined), the figure is -2% (active). With `O=C(Nc1cccc(Cl)c1)C1CCN(c2nc3ccccc3nc2C(F)(F)F)CC1` the figure was 70% (inactive); with `O=C(NCc1ccccc1)c1nc(S(=O)(=O)Cc2ccccc2)ncc1Cl`, 18% (active). With `CCc1ccccc1NC(=O)Cn1nnc(C(=O)NCc2cccs2)c1N` the figure was 94% (inactive). Consider `COCCCNC(=O)c1nn(C)c2c1CS(=O)(=O)c1ccccc1-2`, for which the survival was 99% (inactive). As for `COc1cccc(NC(=O)N(Cc2cn(C)c3ccccc23)C2CCCCCC2)c1`, the figure is -13% (active). With `Cc1nc2nc(SCC(=O)NC3CCC(C)CC3)nn2c(C)c1Cc1ccccc1` (centres undefined) the figure was 92% (inactive); with `COc1cc(NS(=O)(=O)c2ccc(NC(=O)c3ccc(Cl)cc3Cl)cc2)nc(OC)n1`, 98% (inactive); with `COc1cccc(CNC(=O)Cn2c(=O)c3cccn3c3ccc(F)cc32)c1OC`, 103% (inactive).
